Measurements taken from ChEMBL document CHEMBL3433997, “St. Jude Leishmania screening dataset” (2016).

What was measured:
Format in all cases: functional
[1] = biological target: Solute carrier family 2, facilitated glucose transporter member 1 (Homo sapiens) (UniProt P11166); assay: ST_JUDE_LEISH: Cytotoxicity at 2uM final concentration against transgenic Leishmania Mexicana promastigotes LmGLUT1 that are glucose transport deficient and complemented with the human glucose transporter GLUT1. Activity is measured by DNA content using SYBR green in vitro
Chain of Solute carrier family 2, facilitated glucose transporter member 1 (Homo sapiens) (P11166 whole entry): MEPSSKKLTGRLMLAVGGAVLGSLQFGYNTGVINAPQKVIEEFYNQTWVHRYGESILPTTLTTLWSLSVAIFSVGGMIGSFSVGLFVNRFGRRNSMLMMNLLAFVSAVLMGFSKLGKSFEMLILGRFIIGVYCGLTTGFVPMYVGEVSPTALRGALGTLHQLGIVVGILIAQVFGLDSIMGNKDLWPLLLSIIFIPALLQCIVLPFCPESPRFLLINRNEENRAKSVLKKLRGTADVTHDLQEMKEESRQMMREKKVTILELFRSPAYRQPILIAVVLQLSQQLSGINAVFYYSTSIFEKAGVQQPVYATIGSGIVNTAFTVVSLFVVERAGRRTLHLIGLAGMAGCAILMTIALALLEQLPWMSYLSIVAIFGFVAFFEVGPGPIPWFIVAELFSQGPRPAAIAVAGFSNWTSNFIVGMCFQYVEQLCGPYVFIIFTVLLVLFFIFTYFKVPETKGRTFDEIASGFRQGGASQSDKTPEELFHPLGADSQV

[2] = biological target: Hexose transporter 1 (Plasmodium falciparum) (UniProt O97467); assay: ST_JUDE_LEISH: Cytotoxicity at 2uM final concentration against transgenic Leishmania Mexicana promastigotes LmPfHT that are glucose transport deficient and complemented with the Plasmodium falciparum hexose transporter. Activity is measured by DNA content using SYBR green in vitro
[3] = biological target: Glucose transporter (Leishmania mexicana) (UniProt O61059); assay: ST_JUDE_LEISH: Cytotoxicity at 2uM final concentration against transgenic Leishmania Mexicana promastigotes LmGT2 that are glucose transport deficient and complemented with the L. Mexicana glucose transporter 2. Activity is measured by DNA content using SYBR green in vitro

| SMILES | inhibition [1] [%] | inhibition [2] [%] | inhibition [3] [%] |
| --- | --- | --- | --- |
| Cc1ccc(C(=O)Cn2nc(-c3ccc(C)c(S(=O)(=O)N4CCCCC4)c3)ccc2=O)cc1 | 8.67 | 12.3 | 6.75 |
| COc1ccc(CNCCCCCCNCc2ccc(OC)c3ccccc23)c2ccccc12 | 59.7 | 97.2 | 103 |
| CCn1ncc2c(NC3CCOCC3)c(CNC(=O)c3ccnn3C)c(C)nc21 | 3.11 | 2.89 | 0.31 |
| O=C(Nc1ccc(C(F)(F)F)cc1)c1ccc(S(=O)(=O)NCC2CCCN(CC3CCCCC3)C2)cc1 (configuration not stated) | 2.94 | 2.24 | 1.65 |
| O=C(Cc1c[nH]cn1)Nc1ccc(-c2ccc(-c3nc4cc(F)ccc4[nH]3)cc2)cc1 | 1.05 | 0.28 | -0.48 |
| c1cc(-c2ccc(CN3CCCC3)cc2)cc(-c2nc3ccccc3[nH]2)c1 | 0.44 | 1.4 | 0.98 |
| NC1=NC2(CCCCC2)N(OCCCCCCc2ccccc2)C(N)=N1 | 2.09 | 1.39 | 0.69 |
| CC1CC(C)CN(S(=O)(=O)c2cc(C(=O)Nc3cccc([N+](=O)[O-])c3)ccc2Br)C1 (configuration not stated) | 7.03 | 7.57 | 5.14 |
| Cc1ccc(NCC(=O)Nc2ccc(F)c(Cl)c2)cc1S(=O)(=O)N1CCOCC1 | 2.54 | 1.86 | 0.32 |
| COc1cccc(NC(=O)NC2CCN(c3ccnc(Nc4ccc(F)cc4)n3)C2)c1 (configuration not stated) | 0.39 | 6.07 | 3.8 |
| CCc1cccc(OCC2CCCN(c3ccc(C(=O)NC4CC4)cn3)C2)c1 (configuration not stated) | 4.71 | 3.55 | 3.3 |
| Cc1nc(Nc2ccc(F)cc2)nc(N2CCc3ccccc3C2C)c1CO (configuration not stated) | 5.38 | 7.38 | 1.5 |
| O=C(/C=C/c1ccc(Cl)cc1)NCCCCCN1CCCC(C(=O)Nc2cccc(Cl)c2)C1 (configuration not stated) | 2.85 | 2.1 | 3.91 |
| O=C1CCCN1CCCNCc1cccc(-c2cccc(-c3nc4cc(C(F)(F)F)ccc4[nH]3)c2)c1 | 4.47 | 3.94 | 4.37 |
| CCCCCCCC1CC(CC(=O)Nc2ccnc3ccc(OC)cc23)CN1 (configuration not stated) | 1.6 | 0.43 | 0.67 |
| O=C(c1ccc(-c2cnc3[nH]cc(-c4ccc(C(=O)N5CCOCC5)cc4)c3c2)cc1)N1CCOCC1 | -0.49 | -1.48 | -1.88 |
| CO/C(=C\C=C\c1cc2cc(Cl)c(Cl)cc2[nH]1)C(=O)NCCCN1CCN(c2cccc(Cl)c2)CC1 | -1.14 | -0.72 | -1.82 |

| SMILES | inhibition [1] [%] | inhibition [2] [%] | inhibition [3] [%] |
| --- | --- | --- | --- |
| O=C(Nc1ccc(Cl)cc1)c1ccc(CN2CCCN(Cc3cccc(Cl)c3)CC2)cc1 | -0.65 | -1.08 | -0.52 |
| NCc1ccc(Nc2nccc(Nc3ccc(-c4ccccc4)cc3)n2)cc1 | 2.28 | 4.91 | 0.24 |
| CC(C)(C)c1cc(Cn2ccnc2)cc(C(C)(C)C)c1O | 6.9 | 9.32 | 4.9 |
| Cc1cc(N)nc2ccc(-c3ccc(CN)cc3)cc12 | 9.09 | 6.77 | 4.15 |
| COc1cc(NC(=O)N2CCOC(CCN3CCC4(CCc5ccccc54)CC3)(c3ccc(Cl)c(Cl)c3)C2)cc(OC)c1 (configuration not stated) | 3.64 | 1.66 | 1.53 |
| Cc1nc(C)c(-c2ccc(-c3ccc(F)cc3)cc2)c(O)c1Br | 0.18 | -0.09 | -1.77 |
| CCOc1cc(CNCCCCCCNCc2cc(OCC)c(OCC)c3ccccc23)c2ccccc2c1OCC | 58.6 | 12.1 | 103 |
| CNCCNCc1cccc(-c2cccc(-c3nc4cc(F)ccc4[nH]3)c2)c1 | 10.2 | 7.92 | 7.49 |
| Nc1nccc2ccc(-c3cccc(O)c3)cc12 | 7.38 | 6.21 | 4.01 |
| Cc1nc2sccn2c1C(=O)NCCc1ccccc1Cl | 0.29 | 1.15 | 1.69 |
| COc1ccc(C2NCCc3c2[nH]c2ccccc32)cc1CN1CCN(c2ccc(F)cc2)CC1 (configuration not stated) | 3.17 | 0.27 | 0.15 |
| O=c1c2ccc(Sc3ccccn3)cc2n(-c2ccccc2)c2cc(Sc3ccccn3)ccc12 | 1.05 | 0.77 | 2.64 |
| CCOC(=O)c1cn(CC)c2cc(N3CCCCC3)c(F)cc2c1=O | 3.39 | 3.64 | 4.37 |
| O=C(Nc1ccc2c(c1)OCO2)NC1CCN(c2ccnc(Nc3ccc(F)cc3)n2)C1 (configuration not stated) | 0.34 | 6.37 | 3.79 |
| Cn1cnc2c(Nc3ccncc3)nc(-c3ccc4ccccc4c3)nc21 | -0.3 | 0.97 | -0.56 |
| CC(C)C[C@H](NC(=O)[C@H](Cc1ccccc1)N(C[C@H](Cc1ccccc1)NC(=O)OC(C)(C)C)C(=O)C(F)(F)F)C(=O)NC1CCN(Cc2ccccc2)CC1 | 5.24 | 5.7 | 4.2 |
| COc1ccc(CNC2Cc3ccccc3C2)cc1-c1ccc(S(=O)(=O)NCCc2ccccn2)s1 | 0.76 | 0.03 | 2.04 |
